These results are taken from PubChem BioAssay (NCATS).

Results filed as inconclusive are left out. The source made the active and inactive calls. Unless noted, calls come from the whole dose curve; as a rule, active = well fitted curve in the direction sought with a large enough effect; inconclusive = small, poorly fitted or top-dose-only effect, or another doubt; inactive = no such curve, though single readings can be large; an effect the other way counts as inactive or inconclusive. Starred links: 1 amine or outer side, 2 acyl side, 3 side chain; linkers in the order of their positions; H or OH if unused. Positions of bridges follow the written chain, without caps; N, C: chain ends. Non-standard residues stand in square brackets, D forms with d. Residues, ends and D or L forms follow the SMILES beside them. ξ: configuration not given here. *: point of attachment. X3 = C[C@@H](Oc1ccc([C@H](N[*:1])C(=O)[*:2])cc1)[C@]1(/C=C\C(=O)[*:3])CO1; d(aIle) = CC[C@H](C)[C@@H](N)C(=O)O; X2 = CC(C)[C@@H](O)C(C)C(=O)*; ξNMeF = CNC(Cc1ccccc1)C(=O)O; ξT = CC(O)C(N)C(=O)O; ξS = NC(CO)C(=O)O

Test [1] in a line: HEK-293 Cancer Cell Toxicity qHTS against the NCATS CANVASS Library (AID 1347355). Note: nearly all actives have a fitted effect of over 65% in size. Note: potency is the fitted concentration of half-maximal effect. Summed up:
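First, 1000 cells go into each well and rest for 4 hours. Next, an 11-point dilution range is pinned in. Plates then incubate 72 hours before CellTiter-Glo addition and luminescence reading.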

A short description of test [2]: HPAF-II 24hr Apoptosis Induction qHTS against the NCATS CANVASS Library (AID 1347356). Summed up: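 Cells seeded at 500 per well, then compounds pin-transferred in an 11-point concentration series. After 24 hours at 37 degrees C, Caspase-Glo 3/7 was added and luminescence measured following 15 min at room temperature.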
In general terms: In qHTS, concentration-response curves come from the screen itself.

Test [3] in a line: HPAF-II 12hr Apoptosis Induction qHTS against the NCATS CANVASS Library (AID 1347358). Summed up: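 Cells plated at 500 per well are dosed with compound and incubated 12 hours at 37 degrees C. Caspase-Glo 3/7 reagent is added and, after 15 min at room temperature, luminescence proportional to caspase activity is measured.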
A short description of test [4]: HEK293 24hr Apoptosis Induction qHTS against the NCATS CANVASS Library (AID 1347359). Summed up: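 Caspase-3/7 activation measured as luminescence from the DEVD-based Caspase-Glo reagent, 15 min at room temperature, following 24-hour compound treatment of HEK293 cells.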
Test [5] can be described thus: HPAF-II 18hr Apoptosis Induction qHTS against the NCATS CANVASS Library (AID 1347360). The essentials:
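Caspase-Glo 3/7 luminescence (DEVD substrate) after 15 min RT; HPAF-II, 500 cells/well, 18 h compound exposure at 37 degrees C, qHTS series; doxorubicin control 0.1nM - 4uM.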

Test [6] is described as follows: HEK293 12hr Apoptosis Induction qHTS against the NCATS CANVASS Library (AID 1347361). The essentials: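 500 HEK293 cells/well; cpds pin-transferred, 11-pt conc series; 12 h, 37 degrees C/5% CO2; Caspase-Glo 3/7 added, 15 min RT dark; luminescence.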
The test system of test [7] is NAD(P)H diaphorase (Clostridium kluyveri). In words: Diaphorse counterscreen qHTS: Assay Interference Panel against the NCATS CANVASS Library (AID 1347362). The essentials:
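Counterscreen for coupling-enzyme interference: resorufin fluorescence from resazurin/NADH turnover, read after 5 min at room temperature. Compounds were tested over an 11-point series after 15 min dark preincubation with diaphorase in PBS-Tween.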
(In general: The purpose of a counterscreen is to sort out artefacts and off-target activity.)

For test [8], the target named is Luciferin 4-monooxygenase (Photinus pyralis) (UniProt P08659). As to the kind of experiment: Firefly luciferase counterscreen qHTS: Assay Interference Panel against the NCATS CANVASS Library (AID 1347363). Note: series mostly up to about 57 µM. The essentials: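 Luminescence inhibition readout: compounds (11-point qHTS) sat 15 min at room temperature with substrate mix (0.013 mM luciferin and ATP), then firefly luciferase was added and signal read 5 min later.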
Sequence of Luciferin 4-monooxygenase (Photinus pyralis) (P08659 whole entry, looked up): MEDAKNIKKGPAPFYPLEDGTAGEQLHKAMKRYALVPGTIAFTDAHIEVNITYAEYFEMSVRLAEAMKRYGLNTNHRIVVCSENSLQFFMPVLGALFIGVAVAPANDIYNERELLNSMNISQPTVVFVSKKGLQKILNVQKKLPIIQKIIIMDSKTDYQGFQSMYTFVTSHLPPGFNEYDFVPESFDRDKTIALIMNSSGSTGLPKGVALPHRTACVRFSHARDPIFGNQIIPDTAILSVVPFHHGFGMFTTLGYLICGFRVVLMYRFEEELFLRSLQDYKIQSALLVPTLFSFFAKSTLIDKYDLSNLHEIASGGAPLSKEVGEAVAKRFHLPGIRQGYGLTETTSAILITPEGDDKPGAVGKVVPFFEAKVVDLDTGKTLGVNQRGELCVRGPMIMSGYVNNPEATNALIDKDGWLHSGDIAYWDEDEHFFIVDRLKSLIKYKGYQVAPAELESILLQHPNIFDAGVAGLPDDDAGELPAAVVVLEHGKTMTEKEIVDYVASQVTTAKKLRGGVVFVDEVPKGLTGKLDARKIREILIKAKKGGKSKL

The nature of test [9]: qHTS for ATAD5 Agonist screened against the NCATS CANVASS Library (AID 1347367). The essentials:
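Luminescence read-out: ATAD5-driven luciferase in stably transfected HEK 293T cells, which rises post-transcriptionally with DNA damage. Cells were exposed 16hr at 37C to test compound; a CellTiter-Fluor fluorescence read (1hr) measured viability first.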

Test [10] in a line: J3T Cancer Cell Toxicity qHTS against the NCATS CANVASS Library (AID 1347371). Note: potency is the fitted concentration of half-maximal effect. Summed up: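 Luminescence from CellTiterGlo, reporting cellular ATP, serves as the viability measure after 72 hr compound treatment of J3T canine glioma cells seeded at 500 cells/well.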
Test [11] concerns the target Nuclear receptor subfamily 1 group I member 3 (Homo sapiens) (UniProt Q14994). In words: qHTS for Constitutive Androstane Receptor (CAR) Agonist screened against the NCATS CANVASS Library (AID 1347373).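 Note: every well also contained 1.5 µM PK11195 alongside the test compound.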 Summed up: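 Cells were plated and allowed to attach for 4hr, then dosed with compound in an 11-point series alongside 1.5uM PK11195. After 24hr at 37C, viability was measured fluorometrically and CAR-driven CYP2B6 reporter luminescence was recorded.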

A short description of test [12]: qHTS for Hypoxia signaling pathway (HIF-1) agonists against the NCATS CANVASS Library (AID 1347375). The essentials:
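Cells plated and rested 5 h, compounds pinned in DMSO across 11 concentrations, incubated 17 h at 37C, loaded with CCF4-AM for 2 h, fluorescence read at 460 and 530 nm, then CellTiter-Glo luminescence measured for viability and normalization.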

A short description of test [13]: 10-beta competent E. coli microbial cell viability qHTS against the NCATS CANVASS Library (AID 1347376). Note: series mostly up to about 46 µM. Summed up: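 Bacterial suspension diluted to 0.2 OD was dosed with compounds, 11-point series, then held overnight at 37C. BacTiter-Glo reagent was added, and after 20 min at room temperature ATP-dependent luminescence was measured.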
A short description of test [14]: qHTS for H2AX Agonists against the NCATS CANVASS Library (AID 1347378). The essentials:
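TR-FRET readout (ex 320 nm, em 665/620 nm ratio) of phospho-H2AX (S139) in CHO-K1 lysates. Cells treated 3 hr at 37C with compound titration, 0.76% DMSO; lysis 30 min, antibody detection 24 hr at RT.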

Test [15] can be described thus: Inflammasome Signaling qHTS Counterscreen: IL-1-beta AlphaLISA counterscreen against the NCATS CANVASS Library (AID 1347381).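 Note: cell-free check with purified IL-1β in medium and no THP-1 cells; series mostly up to about 57 µM.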 The essentials: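 Purified IL-1-beta (4 pg/well) + compound, 11-pt conc. series; acceptor beads 6 ug/mL + biotin-Ab 0.6 nM final, 1 h RT; SA-donor 24 ug/ml final, 30 min dark RT; read ex 680/em 615.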
The nature of test [16]: Cytotoxicity qHTS for assessment of Hepg2 cells membrane integrity screened against the NCATS CANVASS Library (AID 1347387). Summed up: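 Cells were seeded at 2000 per well and left overnight to attach. Compounds were pin-transferred to give 0.59 nM - 46 uM in an 11-point series and incubated 5 hr at 37C. CytoTox-ONE reagent was added and, after 10 min at room temperature, fluorescence (ex 560, em 590 nm) was read.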

Test [17] can be described thus: qHTS for activators of dead-cell proteases activity screened against the NCATS CANVASS Library (AID 1347392).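 Note: luminescence from protease leaking out of membrane-damaged cells cleaving impermeant substrate; rising signal means more cytotoxicity.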 The essentials:
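Luminescent dead-cell protease readout (AAF-aminoluciferin, 15 min, room temperature) after 5 h compound treatment of HepG2 cells (2000/well, pre-attached 18 h). Eleven concentrations.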

Test [18] can be described thus: Redox Reaction Profiling qHTS: Assay Interference Panel against the NCATS CANVASS Library (AID 1347401). Summed up:
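Redox-cycling liability assessed as DTT-driven conversion of resazurin (5 uM, with 200 uM DTT, HEPES pH 7.3) to fluorescent resorufin. Fluorescence at 525/598 nm measured initially and after 15 min dark incubation.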

Test [19] in a line: qHTS for inhibitors of Rabies Virus screened against the NCATS CANVASS Library (AID 1347402; calls by dose curve; note: series mostly up to about 46 µM).

Sequence of Nuclear receptor subfamily 1 group I member 3 (Homo sapiens) (Q14994 whole entry, looked up): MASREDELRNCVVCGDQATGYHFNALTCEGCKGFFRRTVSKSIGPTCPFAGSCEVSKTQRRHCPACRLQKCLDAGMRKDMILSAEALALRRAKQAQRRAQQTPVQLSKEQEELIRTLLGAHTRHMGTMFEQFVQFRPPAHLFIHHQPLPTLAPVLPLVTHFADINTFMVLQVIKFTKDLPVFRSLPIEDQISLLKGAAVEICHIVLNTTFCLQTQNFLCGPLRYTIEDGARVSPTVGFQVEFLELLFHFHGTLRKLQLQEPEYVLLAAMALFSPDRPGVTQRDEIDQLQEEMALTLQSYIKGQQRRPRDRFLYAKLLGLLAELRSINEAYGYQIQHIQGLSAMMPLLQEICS

Turning to `C=C[C@H]1CN2CCc3c([nH]c4cccc(OC)c34)[C@@H]2C[C@@H]1/C(=C\OC)C(=O)OC`, in test [1], the Potency is 18.7 µM (active). The result in [2], in [3], in test [4], in test [5], in test [6] and in test [12] was inactive. Besides, the compound was classed as inactive in test [13], in test [15], in test [16] and in [17]. Also, the Potency entry in test [7], in [8], in test [9], in test [10], in test [11] and in test [14] was “inactive” each time. Further, in test [18], the Potency entry was “inactive”.
Take `C[C@]12CC(O)C3[C@@H](CC[C@@H]4C[C@@H](O)CC[C@]34CO)[C@@]1(O)CC[C@@H]2C1=CC(=O)OC1` (stereo not given in full): the Potency is 3.72 µM (active) in test [1] and 10.5 µM (active) in test [10]. For the same compound, the compound was called inactive in test [2], in test [3], in [4], in test [5], in test [6] and in test [12]. In addition, the compound was called inactive in test [13], in [15], in test [16], in test [17] and in test [19]. In addition, the Potency entry in [7], in test [8], in test [9], in test [11], in test [14] and in [18] was “inactive” throughout.
`CC1(C)C=Cc2c(ccc3c2OC[C@@H](c2ccc(O)cc2O)C3)O1`: in test [19], the result was inactive.
On to `CC[C@H](C)[C@H]1NC(=O)[C@@H](NC(=O)C(C)[C@H](O)C(C)C)[C@@H](C)OC(=O)C2COC(=O)CNC(=O)/C=C\[C@]3(CO3)[C@@H](C)Oc3ccc(cc3)[C@H](NC1=O)C(=O)N(C)C(Cc1ccccc1)C(=O)NC(C(C)O)C(=O)N2` (stereo not given in full) (X2-T[d(aIle)][X3][ξNMeF][ξT][ξS]; ester 1-C; linker 3-6 via G), for which the Potency entry in test [1], in test [7], in test [8], in [9], in test [10] and in [11] was “inactive” each time. For the same compound, the Potency entry in test [14] and in test [18] was “inactive” in each case. The compound was classed as inactive in test [2], in test [3], in test [4], in test [5], in test [6] and in test [12]. In addition, the result in [13], in [15], in test [16], in test [17] and in test [19] was inactive.
Regarding `C[C@]12CCC3[C@@H](CC[C@@H]4C[C@@H](O)CC[C@]34CO)[C@@]1(O)CC[C@@H]2C1=CC(=O)OC1` (stereo not given in full), the Potency in test [1] is 1.87 µM (active); in [10], 2.96 µM (active). The compound was called inactive in test [2], in [3], in test [4], in test [5], in [6] and in test [12]. In addition, the compound was called inactive in test [13], in test [15], in [16] and in test [17]. For the same compound, the Potency result in test [7], in test [8], in [9], in test [11], in test [14] and in test [18] was “inactive” throughout.
